Results on eleven molecules are retold here after PubChem BioAssay (NCATS).

Inconclusive results are not listed. Active and inactive are the calls of the source. The call rests on the fitted dose curve; in most records, active means well fitted inhibition curve with a large enough effect; inconclusive means small, poorly fitted or top-dose-only effect; inactive means flat fitted curve, though single readings scatter.

The assay relates to CRL-7250. Put plainly: qHTS assay to identify novel small-molecules to repurpose for Merkel cell carcinoma treatment (AID 1296009). Further: nearly all actives have a fitted effect of over 60% in size. The settings on record: MCC and control cell lines, CellTiter-Glo viability, 72 h; series mostly up to 92 µM; activity change, negative = cytotoxicity: at the top concentration. Put shortly:
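Viability readout: ATP luminescence (CellTiter-Glo) after 72 hr drug exposure at 37 degree celsius. Dose-response format was 8 points for NPC and 11 points for MIPE; data normalized to in-plate controls.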
Background: In qHTS, concentration-response curves come from the screen itself.
Turning to `Cc1nc2cc(C(=O)NCc3ccccn3)nn2c(C)c1Cc1cccc(Cl)c1`, the result was inactive.

Consider `O=C(Cc1ccc(-c2ccccc2)cc1)NC1CCC1`, for which the molecule was called inactive.

For `C/C(=C\CCC(C)(C)O)CCO[C@@H]1O[C@H](CO[C@@H]2O[C@@H](C)[C@H](O)[C@@H](O)[C@H]2O)[C@@H](O)[C@H](O)[C@H]1O`, the “outcome” value was “inactive [at 17.4 µM]”.

Consider `CNC(C)C(=O)NC(C(=O)N1CCCC1C(=O)Nc1cccc2ncccc12)C(C)C` (stereo unspecified), for which the call was inactive.

As to `O=C(/C=C/c1ccc(O)cc1)OC[C@H]1O[C@@H](OC(=O)/C=C/c2ccccc2)[C@H](O)[C@@H](O)[C@@H]1O`, the “outcome” value was “inactive [at 17.4 µM]”.

For `NC(=O)c1cccc2[nH]c(-c3ccc(C4CCCN4)cc3F)nc12` (stereo unspecified), the molecule was classed as inactive.

For `O=C(/C=C/c1ccc(O)c(O)c1)OC[C@H]1O[C@@H](OC2CCCCC2O)[C@H](O)[C@@H](O)[C@@H]1O` (stereo partly specified), the “outcome” value is “inactive [at 17.4 µM]”.

For the molecule `O=S(=O)(NC1CCC(c2cc(F)ccc2F)(S(=O)(=O)c2ccc(Cl)cc2)CC1)C(F)(F)F` (stereo unspecified), the call was inactive.

With `CC(C)(O)c1ccc2c(c1)ncn2-c1cccc(-c2ccccc2C#N)c1`, the molecule was called inactive.

In the case of `COc1cc(/C=C/C(=O)O[C@H]2C[C@@H]3C(C(=O)O)=CO[C@@H](O[C@@H]4O[C@H](CO)[C@@H](O)[C@H](O)[C@H]4O)[C@@H]3[C@H]2C)ccc1O`, the “outcome” value is “inactive [at 17.4 µM]”.

As to `C/C=C(\C)C(=O)OC[C@H]1O[C@@H](O[C@H]2[C@@H](O[C@H]3O[C@H](CO)[C@@H](O)[C@H](O)[C@H]3O[C@@H]3O[C@H](CO)[C@@H](O)[C@H](O)[C@H]3O)O[C@H](COC(=O)/C(C)=C/C)[C@@H](O)[C@@H]2O)[C@H](O)[C@@H](O)[C@@H]1O`, the outcome was “inactive [at 9.27 µM]”.
